The text below walks through data of PubChem BioAssay (EPA / NIEHS).

The source made the active and inactive calls. The calls were made as follows: active = hit-call score of the fitted dose curve at least 0.9, where 1 is the maximum; inactive = score below 0.9.

The nature of this test: CCTE_Harrill_HTTr_Viability_MCF7: CCTE's 6-hour Cell Viability Assessment for the High-Throughput Transcriptomics (HTTr) Platform, in MCF-7 cells cultured in DMEM + 10% fetal bovine serum, Harrill Lab (AID 2284010). From the text:
This is a cell-based assay that evaluates cell viability using high content imaging to evaluate membrane integrity using propidium iodide dye exclusion in a 384 well format.One of seven assay components measured from the CCTE_Harrill_HTTr_Viability assay. This was part of a full screening experiment. This is a cell-based assay that evaluates cell viability in MCF-7 cells cultured in DMEM + 10% fetal bovine serum. High content imaging is used to evaluate membrane integrity using propidium iodide dye exclusion. Measurements are taken at 6 hours after chemical dosing in 384-well format.The assay component endpoint CCTE_Harrill_HTTr_Viability_MCF7 was analyzed with bidirectional fitting relation to DMSO as the negative control and baseline of activity. Using a type of viability reporter, gain-of-signal activity can be used to evaluate membrane integrity using propidium iodide dye exclusion to understand changes in cytotoxicity. To generalize the intended target to other relatable targets, this assay endpoint is annotated to cell cycle, where the subfamily is cytotoxicity.
Chemicals were tested in MCF7 cells in an eight point dilution series with a six hour exposure duration.
For `COP(=S)(OC)SCC(=O)N(C)C=O`, the result was inactive.
Same read-out and setting: in the case of `COCCOC(C)=O` it was “inactive”.
For `CCCOC(=O)c1ccccc1C(=O)OCCC`, the result was inactive.
On the same count and under the same terms, the result for `O=CC=Cc1ccccc1` reads “inactive”.
The same measure, in the same setting: the result for `CCOC(=O)N(C)N=O` reads “inactive”.
Regarding `O=C1Nc2ccc(Cl)cc2C(c2ccccc2)=NC1O` (stereo not given), the result was inactive.
For the compound `CC(=O)C=Cc1ccccc1`, the outcome was inactive.
On the same count and under the same terms, the result for `CC(Oc1ccc(Oc2ncc(C(F)(F)F)cc2Cl)cc1)C(=O)O` (stereo not given) reads “inactive”; that for `CCCC(C)(COC(N)=O)COC(=O)NC(C)C` (stereo not given), “inactive”; that for `CCOC(=O)NC(=S)Nc1ccccc1NC(=S)NC(=O)OCC`, “inactive”.
As for `O=C1CCO1`, the result was inactive.
On the same count and under the same terms, the result for `CC(C)(C)C(=O)CCl` reads “inactive”; that for `CN(C)CCC#N`, “inactive”.
Consider `CCCN(CC1CC1)c1c([N+](=O)[O-])cc(C(F)(F)F)cc1[N+](=O)[O-]`, for which the outcome was inactive.
As for `[Cl-].[Cl-].[Cl-].[Gd+3]`, the outcome was inactive.
The same measure, in the same setting: in the case of `COc1cc(OC)nc(Oc2cccc(Oc3nc(OC)cc(OC)n3)c2C(=O)O)n1` it was “inactive”.
On the same count and under the same terms, the result for `O=C(NC(=O)c1c(F)cccc1F)Nc1ccc(Oc2ccc(C(F)(F)F)cc2Cl)cc1F` reads “inactive”; that for `O=CNC(N1CCN(C(NC=O)C(Cl)(Cl)Cl)CC1)C(Cl)(Cl)Cl` (stereo not given), “inactive”; that for `CCc1cc(C)cc(CC)c1-c1c(OC(=O)C(C)(C)C)n2n(c1=O)CCOCC2`, “inactive”.
The same measure, in the same setting: in the case of `O=S(=O)(O)O` it was “inactive”; in that of `O=[N+]([O-])c1ccc(Cl)cc1`, “inactive”.
By AC50 is commonly meant the concentration at which the activity in the assay is half-maximal. `O=C(O)c1ccccc1C(=O)Nc1cccc2ccccc12`: the AC50 is 53.8 µM (active).
For `ClC=C(Cl)CCl`, the result was inactive.
On the same count and under the same terms, the result for `II` reads “inactive”.
In the case of `Cc1ccc2cc(C)ccc2c1`, the outcome was inactive.
Still for that read-out and setting: the result for `O=S1OC[C@@H]2[C@H](CO1)[C@]1(Cl)C(Cl)=C(Cl)[C@]2(Cl)C1(Cl)Cl` (stereo not given in full) reads “inactive”.
On the same count and under the same terms, in the case of `BrC(Br)Br` it was “inactive”.
In the case of `O=C(O)CCCOC(=O)c1ccccc1C(=O)O`, the result was inactive.
As to `FC(F)(F)c1ccc(OCCCOc2c(Cl)cc(OCC=C(Cl)Cl)cc2Cl)nc1`, the outcome was inactive.
The same measure, in the same setting: the result for `Clc1c(Cl)c(Cl)c2c(c1Cl)Oc1c(Cl)c(Cl)c(Cl)c(Cl)c1O2` reads “inactive”.
On the same count and under the same terms, in the case of `CC(C)[C@@H](C(=O)O[C@@H](C#N)c1cccc(Oc2ccccc2)c1)c1ccc(Cl)cc1` it was “inactive”; in that of `C=CCN(CC=C)C(=O)C(Cl)Cl`, “inactive”.
On the same count and under the same terms, in the case of `N#Cc1cc(I)c(O)c(I)c1` it was “inactive”; in that of `COc1cccc2c1cc([N+](=O)[O-])c1c(C(=O)O)cc3c(c12)OCO3`, “inactive”.
For `CC(=O)c1cc2c(cc1C)C(C)(C)C(C)CC2(C)C` (stereo not given), the outcome was inactive.
Same read-out and setting: in the case of `O=[N+]([O-])O` it was “inactive”; in that of `C[N+](C)(C)CC(=O)O`, “inactive”; in that of `Oc1ccc(C2(c3ccc(O)cc3)CCCCC2)cc1`, “inactive”.
Turning to `COP(=S)(Oc1cc(Cl)c(Br)cc1Cl)c1ccccc1` (stereo not given), the result was inactive.
The same measure, in the same setting: the result for `Cc1ccc(N(SC(F)(Cl)Cl)S(=O)(=O)N(C)C)cc1` reads “inactive”.
